Structures are written as SMILES. Results filed as inconclusive are left out. Where a call stands in place of a potency, no number is given. Calls of active or inactive are those of the source. The call rests on the fitted dose curve; in most records, active means well fitted inhibition curve with a large enough effect; inconclusive means small, poorly fitted or top-dose-only effect; inactive means flat fitted curve, though single readings scatter.
Potency means the concentration at half of the fitted maximal effect.

One assay has as its system 3D7. The assay can be described thus: qHTS profiling for inhibitors of Plasmodium falciparum proliferation (AID 504749). Further: nearly all actives have a fitted effect of over 60% in size. The following applies: P. falciparum in erythrocytes, SYBR Green DNA, 72 h; series mostly up to 28.7 µM. Put shortly: (§1)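 Each compound contacts P. falciparum-infected red blood cells for 72 h at 37 C; lysis buffer (Tris, EDTA, saponin, Triton X, SYBR Green I) is added and fluorescence measured next morning; values normalized to controls.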
With `O=C(OCCN1CCCCC1)C(O)(c1ccccc1)c1ccccc1`, the Potency entry is “inactive”.

As for `CC(N)Cc1ccc(O)cc1` (configuration not stated), the Potency entry is “inactive”.

As for `CC(=O)OC1CN2CCC1CC2` (configuration not stated), the Potency result was “inactive”.

For the compound `COc1ccc(OC)c(C(O)C(C)N)c1` (configuration not stated), the Potency entry was “inactive”.

Take `FC(F)OC(F)(F)C(F)Cl` (configuration not stated): the Potency entry is “inactive”.

Take `C[C@]12CCC(=O)C[C@@H]1CC[C@@H]1[C@@H]2CC[C@]2(C)[C@@H](O)CC[C@@H]12`: the Potency result was “inactive”.

In the case of `O=C(CCl)c1ccc(Oc2ccc(C(=O)CCl)cc2)cc1`, the Potency entry is “inactive”.

With `COc1ccc2c3c1O[C@H]1C(=O)CC[C@H]4[C@@H](C2)N(C)CC[C@]314`, the Potency result was “inactive”.

Consider `ClC1C(Cl)C(Cl)C(Cl)C(Cl)C1Cl` (configuration not stated), for which the Potency result is “inactive”.

Turning to `CC(C)(O)C1C2OC(=O)C1C1(O)CC3OC34C(=O)OC2C14C` (configuration not stated), the Potency result was “inactive”.

As to `CCC1(c2ccccc2)C(=O)NC(=O)N(C)C1=O` (configuration not stated), the Potency entry is “inactive”.

For `S=C=S`, the Potency entry is “inactive”.

As for `O=C(CS(=O)C(c1ccccc1)c1ccccc1)NO` (configuration not stated), the Potency result was “inactive”.

As for `CCC(N)Cc1c[nH]c2ccccc12` (configuration not stated), the Potency entry is “inactive”.

Turning to `CCOc1ccc2c3c1O[C@H]1[C@@H](O)C=C[C@H]4[C@@H](C2)N(C)CC[C@@]341`, the Potency entry was “inactive”.

Regarding `CCC1(CC)C(=O)NC(=O)N(C)C1=O`, the Potency result is “inactive”.

For the compound `CCC(C)(S(=O)(=O)CC)S(=O)(=O)CC`, the Potency entry was “inactive”.

As to `CC(C)Nc1ccc(Nc2ccccc2)cc1`, the Potency was 6.31 µM (active).

Consider `CCC1(c2ccccc2)C(=O)NC(=O)N(C(=O)c2ccccc2)C1=O` (configuration not stated), for which the Potency result is “inactive”.

With `C[N+]1(C)CCCCC1COC(=O)C(O)(c1ccccc1)c1ccccc1` (configuration not stated), the Potency result is “inactive”.

In the case of `Oc1cc(Cl)c(Cl)cc1Cl`, the Potency entry was “inactive”.

In the case of `CCOC(=O)c1ccccc1C(=O)OCC`, the Potency result was “inactive”.

In the case of `C[C@H]1CC[C@@H]2[C@@H](C)[C@H]3[C@H](C[C@H]4[C@@H]5CC=C6CC(O[C@@H]7O[C@H](CO)[C@H](O)[C@H](O[C@@H]8O[C@H](CO)[C@@H](O)[C@H](O)[C@H]8O)[C@H]7O[C@H]7O[C@@H](C)[C@H](O)[C@@H](O)[C@H]7O)CC[C@]6(C)[C@H]5CC[C@]34C)N2C1` (some centres not stated), the Potency entry was “inactive”.

As for `CC[N+](C)(CC)CCOC(=O)C(O)(c1ccccc1)c1ccccc1`, the Potency entry is “inactive”.

Consider `O=C(NCNC(=O)NC1C(=O)NC(=O)N1CO)NC1C(=O)NC(=O)N1CO` (configuration not stated), for which the Potency entry is “inactive”.

As for `Cn1sc(Cl)cc1=O`, the Potency entry was “inactive”.

In the case of `[O]=[Cd]`, the Potency result was “inactive”.

For `O=c1[nH]cc(N(CCCl)CCCl)c(=O)[nH]1`, the Potency entry was “inactive”.

In the case of `CCCN1CCCC2Cc3[nH]ncc3CC21` (configuration not stated), the Potency result is “inactive”.

In the case of `CC(C)CCON=O`, the Potency entry is “inactive”.

Take `Oc1cccc[c]1[Hg][Cl]`: the Potency is 8.91 µM (active).

A further assay deals with 7G8. The description is as above. To be noted: P. falciparum in erythrocytes, SYBR Green DNA, 72 h; series mostly up to 28.7 µM. Put shortly: as §1
For `O=C(OCCN1CCCCC1)C(O)(c1ccccc1)c1ccccc1`, the Potency result was “inactive”.

For the compound `CC(N)Cc1ccc(O)cc1` (configuration not stated), the Potency result is “inactive”.

Consider `CC(=O)OC1CN2CCC1CC2` (configuration not stated), for which the Potency result is “inactive”.

In the case of `COc1ccc(OC)c(C(O)C(C)N)c1` (configuration not stated), the Potency entry was “inactive”.

Turning to `FC(F)OC(F)(F)C(F)Cl` (configuration not stated), the Potency entry is “inactive”.

With `C[C@]12CCC(=O)C[C@@H]1CC[C@@H]1[C@@H]2CC[C@]2(C)[C@@H](O)CC[C@@H]12`, the Potency entry is “inactive”.

For `O=C(CCl)c1ccc(Oc2ccc(C(=O)CCl)cc2)cc1`, the Potency result was “inactive”.

`COc1ccc2c3c1O[C@H]1C(=O)CC[C@H]4[C@@H](C2)N(C)CC[C@]314`: the Potency entry is “inactive”.

With `ClC1C(Cl)C(Cl)C(Cl)C(Cl)C1Cl` (configuration not stated), the Potency result was “inactive”.

Take `CC(C)(O)C1C2OC(=O)C1C1(O)CC3OC34C(=O)OC2C14C` (configuration not stated): the Potency result is “inactive”.

Turning to `CCC1(c2ccccc2)C(=O)NC(=O)N(C)C1=O` (configuration not stated), the Potency is 8.91 µM (active).

Take `S=C=S`: the Potency entry is “inactive”.

`O=C(CS(=O)C(c1ccccc1)c1ccccc1)NO` (configuration not stated): the Potency result was “inactive”.

Take `CCC(N)Cc1c[nH]c2ccccc12` (configuration not stated): the Potency result was “inactive”.

For the compound `CCOc1ccc2c3c1O[C@H]1[C@@H](O)C=C[C@H]4[C@@H](C2)N(C)CC[C@@]341`, the Potency entry was “inactive”.

`CCC1(CC)C(=O)NC(=O)N(C)C1=O`: the Potency result was “inactive”.

Take `CCC(C)(S(=O)(=O)CC)S(=O)(=O)CC`: the Potency entry was “inactive”.

With `CC(C)Nc1ccc(Nc2ccccc2)cc1`, the Potency is 8.91 µM (active).

With `CCC1(c2ccccc2)C(=O)NC(=O)N(C(=O)c2ccccc2)C1=O` (configuration not stated), the Potency was 10 µM (active).

In the case of `C[N+]1(C)CCCCC1COC(=O)C(O)(c1ccccc1)c1ccccc1` (configuration not stated), the Potency entry was “inactive”.

In the case of `Oc1cc(Cl)c(Cl)cc1Cl`, the Potency was 11.2 µM (active).

`CCOC(=O)c1ccccc1C(=O)OCC`: the Potency entry is “inactive”.

As for `C[C@H]1CC[C@@H]2[C@@H](C)[C@H]3[C@H](C[C@H]4[C@@H]5CC=C6CC(O[C@@H]7O[C@H](CO)[C@H](O)[C@H](O[C@@H]8O[C@H](CO)[C@@H](O)[C@H](O)[C@H]8O)[C@H]7O[C@H]7O[C@@H](C)[C@H](O)[C@@H](O)[C@H]7O)CC[C@]6(C)[C@H]5CC[C@]34C)N2C1` (some centres not stated), the Potency entry is “inactive”.

For `CC[N+](C)(CC)CCOC(=O)C(O)(c1ccccc1)c1ccccc1`, the Potency result was “inactive”.

Take `O=C(NCNC(=O)NC1C(=O)NC(=O)N1CO)NC1C(=O)NC(=O)N1CO` (configuration not stated): the Potency entry is “inactive”.

As to `Cn1sc(Cl)cc1=O`, the Potency result was “inactive”.

In the case of `[O]=[Cd]`, the Potency entry was “inactive”.

`O=c1[nH]cc(N(CCCl)CCCl)c(=O)[nH]1`: the Potency result was “inactive”.

For the compound `CCCN1CCCC2Cc3[nH]ncc3CC21` (configuration not stated), the Potency entry was “inactive”.

For `CC(C)CCON=O`, the Potency entry is “inactive”.

On to `Oc1cccc[c]1[Hg][Cl]`, for which the Potency was 1.78 µM (active).
